Laboratory results reported in ChEMBL document CHEMBL1961873, “Compounds: GSK PKIS; Assays: Nanosyn kinase panel” (2012).

How the values were obtained:
[1] = target: Serine/threonine-protein kinase pim-2 (Homo sapiens) (UniProt Q9P1W9); details: at 1 µM;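 also: each value is a mean of the inhibition measurements against the kinase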
[2] = target: Serine/threonine-protein kinase pim-3 (Homo sapiens) (UniProt Q86V86); details: at 0.1 µM
[3] = target: Serine/threonine-protein kinase pim-3 (Homo sapiens) (UniProt Q86V86); details: at 1 µM
[4] = target: T1, MAP kinase-activated protein kinase 5 (Homo sapiens) (UniProt Q8IW41); details: at 0.1 µM
T1 sequence (whole entry): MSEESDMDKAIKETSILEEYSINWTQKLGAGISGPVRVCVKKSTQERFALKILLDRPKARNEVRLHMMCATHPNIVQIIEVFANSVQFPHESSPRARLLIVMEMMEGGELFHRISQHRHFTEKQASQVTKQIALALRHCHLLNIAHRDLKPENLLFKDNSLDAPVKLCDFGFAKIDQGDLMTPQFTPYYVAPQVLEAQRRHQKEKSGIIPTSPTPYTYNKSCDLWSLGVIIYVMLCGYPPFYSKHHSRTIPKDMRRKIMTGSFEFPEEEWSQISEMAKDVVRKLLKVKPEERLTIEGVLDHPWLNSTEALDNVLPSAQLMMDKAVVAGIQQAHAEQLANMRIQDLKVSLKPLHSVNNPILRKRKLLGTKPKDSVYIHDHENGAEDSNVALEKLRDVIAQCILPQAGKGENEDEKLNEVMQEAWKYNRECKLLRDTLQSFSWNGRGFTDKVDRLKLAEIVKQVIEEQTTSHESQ

[5] = target: T1, MAP kinase-activated protein kinase 5 (Homo sapiens); details: at 1 µM
[6] = target: Serine/threonine-protein kinase SIK1 (Homo sapiens) (UniProt P57059); details: at 0.1 µM
Sequence of Serine/threonine-protein kinase SIK1 (Homo sapiens) (P57059 whole entry): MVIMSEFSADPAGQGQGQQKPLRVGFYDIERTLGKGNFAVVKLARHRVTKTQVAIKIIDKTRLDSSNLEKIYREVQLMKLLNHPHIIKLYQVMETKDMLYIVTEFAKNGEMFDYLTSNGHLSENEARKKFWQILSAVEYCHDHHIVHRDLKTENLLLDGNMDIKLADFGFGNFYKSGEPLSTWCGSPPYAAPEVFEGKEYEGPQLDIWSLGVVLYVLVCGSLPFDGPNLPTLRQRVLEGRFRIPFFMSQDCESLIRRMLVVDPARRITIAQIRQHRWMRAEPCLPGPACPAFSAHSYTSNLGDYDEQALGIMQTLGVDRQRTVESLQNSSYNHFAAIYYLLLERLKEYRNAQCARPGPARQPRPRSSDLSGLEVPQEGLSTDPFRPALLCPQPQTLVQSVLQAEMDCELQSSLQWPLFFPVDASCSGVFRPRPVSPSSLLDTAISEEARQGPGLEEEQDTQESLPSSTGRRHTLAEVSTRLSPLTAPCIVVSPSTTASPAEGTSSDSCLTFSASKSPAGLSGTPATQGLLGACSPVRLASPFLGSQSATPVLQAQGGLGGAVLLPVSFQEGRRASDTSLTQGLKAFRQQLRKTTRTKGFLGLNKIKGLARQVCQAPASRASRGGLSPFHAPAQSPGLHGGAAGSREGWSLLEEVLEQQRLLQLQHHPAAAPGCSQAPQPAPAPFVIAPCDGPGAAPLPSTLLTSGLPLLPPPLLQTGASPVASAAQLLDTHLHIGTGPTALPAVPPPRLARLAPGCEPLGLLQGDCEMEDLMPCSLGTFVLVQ

[7] = target: Serine/threonine-protein kinase SIK1 (Homo sapiens) (UniProt P57059); details: at 1 µM
[8] = target: Serine/threonine-protein kinase SIK2 (Homo sapiens) (UniProt Q9H0K1); details: at 0.1 µM
Sequence of Serine/threonine-protein kinase SIK2 (Homo sapiens) (Q9H0K1 whole entry, looked up): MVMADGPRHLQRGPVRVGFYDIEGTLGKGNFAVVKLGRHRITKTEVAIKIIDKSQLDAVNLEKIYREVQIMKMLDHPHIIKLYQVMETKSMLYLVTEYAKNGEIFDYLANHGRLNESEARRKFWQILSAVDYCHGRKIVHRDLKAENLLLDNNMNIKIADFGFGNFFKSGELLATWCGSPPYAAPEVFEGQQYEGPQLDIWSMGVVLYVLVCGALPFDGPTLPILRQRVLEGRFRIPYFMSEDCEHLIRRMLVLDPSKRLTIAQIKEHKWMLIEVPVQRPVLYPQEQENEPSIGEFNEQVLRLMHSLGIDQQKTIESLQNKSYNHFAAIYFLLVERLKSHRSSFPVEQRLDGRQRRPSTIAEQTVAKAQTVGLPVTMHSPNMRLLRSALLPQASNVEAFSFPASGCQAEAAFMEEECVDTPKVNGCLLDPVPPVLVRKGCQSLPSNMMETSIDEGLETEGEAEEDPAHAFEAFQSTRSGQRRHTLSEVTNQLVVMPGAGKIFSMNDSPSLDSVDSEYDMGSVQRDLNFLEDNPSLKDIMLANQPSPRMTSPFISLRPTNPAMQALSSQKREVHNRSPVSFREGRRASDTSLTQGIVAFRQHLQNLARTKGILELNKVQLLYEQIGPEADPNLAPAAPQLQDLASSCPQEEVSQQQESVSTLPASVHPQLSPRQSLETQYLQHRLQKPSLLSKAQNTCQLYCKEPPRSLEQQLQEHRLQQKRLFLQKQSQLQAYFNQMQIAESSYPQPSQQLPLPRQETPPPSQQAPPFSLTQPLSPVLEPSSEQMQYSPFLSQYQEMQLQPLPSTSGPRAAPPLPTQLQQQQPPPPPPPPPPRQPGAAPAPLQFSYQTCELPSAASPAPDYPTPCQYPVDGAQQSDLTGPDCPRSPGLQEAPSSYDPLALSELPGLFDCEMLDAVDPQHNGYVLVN

[9] = target: Serine/threonine-protein kinase SIK2 (Homo sapiens) (UniProt Q9H0K1); details: at 1 µM
[10] = target: T2, Serine/threonine-protein kinase TBK1 (Homo sapiens) (UniProt Q9UHD2); details: at 0.1 µM
T2 sequence (whole entry): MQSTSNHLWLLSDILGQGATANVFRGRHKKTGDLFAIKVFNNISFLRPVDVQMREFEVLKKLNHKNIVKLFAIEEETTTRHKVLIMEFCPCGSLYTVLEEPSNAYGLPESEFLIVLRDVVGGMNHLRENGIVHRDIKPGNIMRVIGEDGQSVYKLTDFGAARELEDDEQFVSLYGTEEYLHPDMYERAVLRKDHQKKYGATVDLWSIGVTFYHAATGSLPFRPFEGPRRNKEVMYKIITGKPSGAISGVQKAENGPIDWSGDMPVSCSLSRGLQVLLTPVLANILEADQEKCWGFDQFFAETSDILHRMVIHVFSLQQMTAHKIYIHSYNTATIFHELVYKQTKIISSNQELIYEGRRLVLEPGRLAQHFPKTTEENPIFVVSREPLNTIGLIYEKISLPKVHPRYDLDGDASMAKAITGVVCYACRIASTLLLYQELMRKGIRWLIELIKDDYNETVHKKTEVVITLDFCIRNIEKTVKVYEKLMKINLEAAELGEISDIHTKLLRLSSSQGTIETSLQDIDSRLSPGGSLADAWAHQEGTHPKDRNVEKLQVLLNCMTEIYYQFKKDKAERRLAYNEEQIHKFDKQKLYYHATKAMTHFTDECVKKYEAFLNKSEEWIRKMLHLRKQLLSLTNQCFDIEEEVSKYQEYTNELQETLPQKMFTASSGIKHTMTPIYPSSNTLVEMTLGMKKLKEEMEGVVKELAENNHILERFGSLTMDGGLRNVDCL

[11] = target: T2, Serine/threonine-protein kinase TBK1 (Homo sapiens); details: at 1 µM
[12] = target: T3, Testis-specific serine/threonine-protein kinase 1 (Homo sapiens) (UniProt Q9BXA7); details: at 0.1 µM
T3 sequence (whole entry): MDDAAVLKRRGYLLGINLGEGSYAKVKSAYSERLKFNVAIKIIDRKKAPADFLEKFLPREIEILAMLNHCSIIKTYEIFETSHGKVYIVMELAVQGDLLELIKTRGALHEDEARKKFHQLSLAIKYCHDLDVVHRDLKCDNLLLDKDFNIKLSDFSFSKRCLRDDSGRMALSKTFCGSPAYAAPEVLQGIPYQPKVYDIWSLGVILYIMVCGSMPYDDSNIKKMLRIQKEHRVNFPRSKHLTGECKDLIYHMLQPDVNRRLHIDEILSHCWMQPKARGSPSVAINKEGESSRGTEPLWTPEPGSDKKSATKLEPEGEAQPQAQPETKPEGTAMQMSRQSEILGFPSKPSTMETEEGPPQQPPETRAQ

[13] = target: T3, Testis-specific serine/threonine-protein kinase 1 (Homo sapiens); details: at 1 µM
[14] = target: T4, Testis-specific serine/threonine-protein kinase 2 (Homo sapiens) (UniProt Q96PF2); details: at 0.1 µM
T4 sequence (whole entry): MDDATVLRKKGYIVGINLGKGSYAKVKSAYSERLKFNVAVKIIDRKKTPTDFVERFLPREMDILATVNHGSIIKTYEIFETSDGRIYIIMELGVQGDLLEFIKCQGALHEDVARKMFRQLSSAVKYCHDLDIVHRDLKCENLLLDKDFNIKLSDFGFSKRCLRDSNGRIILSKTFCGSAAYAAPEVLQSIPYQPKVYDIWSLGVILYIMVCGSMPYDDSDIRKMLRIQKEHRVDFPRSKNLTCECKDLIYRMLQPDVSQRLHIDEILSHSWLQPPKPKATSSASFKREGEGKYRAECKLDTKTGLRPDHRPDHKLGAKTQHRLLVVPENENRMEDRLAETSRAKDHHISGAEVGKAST

[15] = target: T4, Testis-specific serine/threonine-protein kinase 2 (Homo sapiens); details: at 1 µM
[16] = target: Casein kinase I isoform alpha (Homo sapiens) (UniProt P48729); details: at 0.1 µM
Sequence of Casein kinase I isoform alpha (Homo sapiens) (P48729 2-337 limits assumed): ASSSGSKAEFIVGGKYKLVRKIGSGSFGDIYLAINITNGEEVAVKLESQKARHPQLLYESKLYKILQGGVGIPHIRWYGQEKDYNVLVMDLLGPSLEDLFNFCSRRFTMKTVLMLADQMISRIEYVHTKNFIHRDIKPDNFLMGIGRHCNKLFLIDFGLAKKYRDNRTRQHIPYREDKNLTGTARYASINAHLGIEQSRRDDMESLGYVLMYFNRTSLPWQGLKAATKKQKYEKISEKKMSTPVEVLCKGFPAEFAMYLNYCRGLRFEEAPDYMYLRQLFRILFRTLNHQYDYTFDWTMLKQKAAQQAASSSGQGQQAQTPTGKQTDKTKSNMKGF

[17] = target: Casein kinase I isoform alpha (Homo sapiens) (UniProt P48729); details: at 1 µM
[18] = target: Casein kinase I isoform gamma-1 (Homo sapiens) (UniProt Q9HCP0); details: at 0.1 µM
Sequence of Casein kinase I isoform gamma-1 (Homo sapiens) (Q9HCP0 whole entry, looked up, canonical isoform): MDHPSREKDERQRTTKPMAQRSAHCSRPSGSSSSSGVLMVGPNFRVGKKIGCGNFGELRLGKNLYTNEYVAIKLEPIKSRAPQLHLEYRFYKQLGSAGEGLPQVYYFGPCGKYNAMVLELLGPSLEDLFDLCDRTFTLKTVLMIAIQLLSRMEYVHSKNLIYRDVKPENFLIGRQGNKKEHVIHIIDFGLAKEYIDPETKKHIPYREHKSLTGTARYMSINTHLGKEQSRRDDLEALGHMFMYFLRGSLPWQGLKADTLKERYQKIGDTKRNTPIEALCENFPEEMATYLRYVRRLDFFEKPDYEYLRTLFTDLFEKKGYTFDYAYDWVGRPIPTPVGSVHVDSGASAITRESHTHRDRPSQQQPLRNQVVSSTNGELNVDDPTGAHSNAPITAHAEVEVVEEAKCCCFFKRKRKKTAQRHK

[19] = target: Casein kinase I isoform gamma-1 (Homo sapiens) (UniProt Q9HCP0); details: at 1 µM
[20] = target: Casein kinase I isoform gamma-2 (Homo sapiens) (UniProt P78368); details: at 0.1 µM;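 also: values are mean inhibition figures reported as part of the GSK PKIS dataset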
Sequence of Casein kinase I isoform gamma-2 (Homo sapiens) (P78368 whole entry, looked up, canonical isoform): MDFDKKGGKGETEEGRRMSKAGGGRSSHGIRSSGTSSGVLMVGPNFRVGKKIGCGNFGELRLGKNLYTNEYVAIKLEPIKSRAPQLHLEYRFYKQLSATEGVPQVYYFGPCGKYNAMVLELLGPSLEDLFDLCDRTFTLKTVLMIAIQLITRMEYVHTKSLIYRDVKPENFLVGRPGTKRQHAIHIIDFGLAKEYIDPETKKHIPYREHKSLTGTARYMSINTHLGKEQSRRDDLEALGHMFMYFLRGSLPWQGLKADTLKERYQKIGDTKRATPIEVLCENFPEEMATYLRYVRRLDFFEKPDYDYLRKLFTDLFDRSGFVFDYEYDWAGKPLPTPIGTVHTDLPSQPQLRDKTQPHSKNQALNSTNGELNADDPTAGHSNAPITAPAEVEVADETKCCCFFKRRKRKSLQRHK

Sequence of Serine/threonine-protein kinase pim-2 (Homo sapiens) (Q9P1W9 whole entry, looked up): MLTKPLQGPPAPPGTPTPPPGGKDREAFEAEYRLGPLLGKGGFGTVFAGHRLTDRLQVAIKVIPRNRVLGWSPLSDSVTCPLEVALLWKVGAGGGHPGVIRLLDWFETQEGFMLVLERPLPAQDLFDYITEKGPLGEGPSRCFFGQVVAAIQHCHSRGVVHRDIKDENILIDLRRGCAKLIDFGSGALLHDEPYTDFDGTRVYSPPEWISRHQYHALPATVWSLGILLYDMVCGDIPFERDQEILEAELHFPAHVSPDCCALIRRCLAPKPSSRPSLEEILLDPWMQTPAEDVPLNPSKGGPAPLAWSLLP

SMILES	inhibition [1] [%]	inhibition [2] [%]	inhibition [3] [%]	inhibition [4] [%]	inhibition [5] [%]	inhibition [6] [%]	inhibition [7] [%]	inhibition [8] [%]	inhibition [9] [%]	inhibition [10] [%]	inhibition [11] [%]	inhibition [12] [%]	inhibition [13] [%]	inhibition [14] [%]	inhibition [15] [%]	inhibition [16] [%]	inhibition [17] [%]	inhibition [18] [%]	inhibition [19] [%]	inhibition [20] [%]
Cc1ccc(C(=O)NC2CCCCC2)cc1-c1ccc(C(=O)NCC2CC2)cc1	1.66	22.2	-1	0.69	-0.72	3.08	8.02	2.73	1.96	1.75	3.86	1.44	-1.51	-0.17	-1.47	4.32	3.89	1.72	2.66	0.35
CCn1c(-c2nonc2N)nc2ccncc21	0.12	-0.49	-1.56	0.36	-0.69	-0.38	8.47	5.56	3.95	2.23	1.82	2.36	1.75	0.59	-0.93	0.34	1.43	0.65	-0.84	0.24
COC(=O)Nc1nc2cc(Oc3ccc(NC(=O)Nc4cccc(C(=O)O)c4)cc3)ccc2[nH]1	-2.76	1.29	3.84	0.42	1	3.75	1.25	-0.04	2.04	0.81	2.42	0.41	0.96	0.4	0.93	2.25	0.72	-2.42	-2.13	-2.21
Nc1ncnc2occ(-c3ccc(NC(=O)Nc4cc(C(F)(F)F)cc(C(F)(F)F)c4)cc3)c12	0.27	-1.29	-2.53	0.61	0.59	1.96	2.47	3.48	4.42	-0.65	3.1	-0.4	-1.46	1.06	-2.08	-0.62	1.87	1.49	2.74	0.5
CCn1c(-c2nonc2N)nc2c(N3CCCC3)nccc21	0.29	-0.84	1	-0.99	-0.15	-7.25	-2.47	-7.08	-6.02	-0.24	2.54	0.01	-0.07	-0.87	0.44	-0.35	0.23	-0.72	-0.83	-0.88
[O-][S+]1CCN(Cc2ccc(-c3ccc4ncnc(Nc5ccc(OCc6ccccc6)c(F)c5)c4c3)o2)CC1	0.23	-1.55	-1.98	0.41	-0.19	3.06	3.96	3.09	5.38	1.1	2.87	1.77	0.49	0.63	-1.37	2.43	4.39	2.09	3.44	1.93
